Several values for one entry are separate records, joined by “and”; a condition that tells them apart may be missing. Equal values may be shown once. The panel holds about 83,000 compounds, 20% with a hit somewhere; the sample as a whole holds those more often.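 96-well plates, one dose, 48 hours. Percent growth reported; active if below 10.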 Activity calls are given as the source filed them.
Test system: A549/ATCC NSCLC
Assay: NCI-60 one-dose screen, 48 h (100 = growth as untreated, 0 = no growth, -100 = all killed)
Details: 1 µM
Description: Growth inhibition of the A549/ATCC human Non-Small Cell Lung tumor cell line is measured as a screen for anti-cancer activity. Cells are grown in 96 well plates and exposed to the test compound for 48 hours. Compounds are tested at a single concentration, which is 10^-5 M for most compounds. The reported endpoint is percent growth (GI% or GIPRCNT), where numbers from 0 - 100% represent growth inhibition, and numbers from -100% - 0 represent cell death. For example, a value of 40 represents 60% growth inhibition. A value of 0 means no net growth occurred over the course of the experiment. A value of -40 indicates 40% of cells at the beginning of the experiment died by the end of the experiment. A value of -100 means all cells are dead at the end of the experiment.
NCI-60 Human Tumor Cell Lines Screen was performed using the standard one-dose NCI protocol, which is described in more detail at https://dtp.cancer.gov/discovery_development/nci-60/default.htm.
Compounds with GIPRCNT values below 10 were considered active. Activity score was based on GIPRCNT using the following formula: […]
Score is 0 for GIPRCNT values of 100 or above, 50 for GIPRCNT values of 0, and 100 for GIPRCNT values of -100.

| SMILES | growth |
| --- | --- |
| CNC(=O)c1cc(Oc2ccc(CC(=O)Nc3cc(C(C)(C)C)nn3C)cc2)ccn1 | 71.2% (inactive) |

Same assay, conditions: 10 µM

| SMILES | growth |
| --- | --- |
| CNC(=O)c1cc(Oc2ccc(CC(=O)Nc3cc(C(C)(C)C)nn3C)cc2)ccn1 | 67.2% (inactive) |
| CC(C)(C)c1cc(NC(=O)Cc2ccc(-c3cnc4cc(-c5cnn(CCN6CCOCC6)c5)ccc4n3)cc2)no1 | 24.3% (inactive) |
| CC1(C)OB(c2ccc(Cn3cc(F)c(=O)[nH]c3=O)cc2)OC1(C)C | 98.9% (inactive) |
| COc1ccc(Cl)cc1C(=O)NCCc1ccc(S(=O)(=O)NC(=O)NC2CCCCC2)cc1 | 99.8% (inactive) and 103% (inactive) |

Same assay, conditions: 10 µM unless noted

| SMILES | growth |
| --- | --- |
| Cc1ccc(S(=O)(=O)Nc2nc3ccccc3nc2Nc2ccc3nsnc3c2)cc1 | 31% (inactive) and 38.4% (inactive) |
| CO/N=C/C=C\C(=O)N/C=C/C[C@H]1/C=C/[C@H](O)/C=C\C=C\c2cccc(O)c2C(=O)O1 | 18.1% (inactive) and 12% (inactive) |
| CCN(CC)CCCC(C)Nc1cnc(C(=O)Nc2cc(F)cc3cccnc23)cn1 (stereo not given) | 58% (inactive) and 18.9% (inactive) |
| CCN(CC)CCCC(C)N(Cc1ccccc1)CC(O)c1ccc(Cl)cc1 (stereo not given) | 103% (inactive) and 96.7% (inactive) |
| CC(C)Cc1ccc(C(C)C(=O)NCc2ccc(Cn3c(=O)sn(CCCCl)c3=O)cc2)cc1 (stereo not given) | 101% (inactive) and -20.1% (active) |
| NCCSC(C[N+](=O)[O-])c1ccccc1Cl (stereo not given) | -26.9% (active) |
| O=C(N/N=C/c1ccc2c(c1)OCO2)c1ccncc1 | 108% (inactive) and 109% (inactive) |
| CCN(CC)C(=O)c1cccnc1 | 102% (inactive) |
| COc1ccc2nc(Cl)cc(C)c2c1 | 96.5% (inactive) and 109% (inactive) |
| S=C1SCN(Cc2ccccc2)CN1Cc1ccccc1 | 93.7% (inactive) |
| N#CCCOc1ccccc1 | 96.7% (inactive) |
| O=C1CCN(Cc2ccccc2)C(=S)N1 | 107% (inactive) and 105% (inactive) |
| CC1CCCc2sc3nc(NNC(=O)c4cnccn4)n(-c4ccccc4)c(=O)c3c21 (stereo not given) | 3.51% (active) and 7.07% (active) |
| NC(=O)c1ccccc1OCC(O)CO (stereo not given) | 98.1% (inactive) |
| CCOc1ccc2nc3cc(N)ccc3c(N)c2c1 | 77.6% (inactive) and 77.2% (inactive) |
| CC1CCCC(=O)O1 (stereo not given) | 108% (inactive) and 97.9% (inactive) |

| SMILES | growth |
| --- | --- |
| CN1CCN(c2ccc3nc(-c4c(N)c5c(F)cccc5[nH]c4=O)[nH]c3c2)CC1 | 12.9% (inactive) and 22.3% (inactive) |
| CC(C)CNC(=O)c1ccccc1C(=O)NC1(C(=O)NCC(C)C)CCCC1 | 95.7% (inactive) and 107% (inactive) |
| O=Nc1ccc(O)cc1 | 99% (inactive) and 93.9% (inactive) |
| CC(C(=O)O)n1cc(C#N)c(=O)[nH]c1=O (stereo not given) | 103% (inactive) and 108% (inactive) |
| COc1ccc(CCN(C)CCCC(C#N)(c2ccc(OC)c(OC)c2)C(C)C)cc1OC (stereo not given) | 87.5% (inactive) and 104% (inactive) and 101% (inactive) |
| N#C/C(=C/c1c(O)ccc2ccccc12)C(N)=O | 107% (inactive) |
| CC[N+](CC)(CC(=O)Nc1c(C)cccc1C)Cc1ccccc1 | 106% (inactive) and 98.5% (inactive) |
| CN1CCN(Cc2occc(=O)c2O)CCN(C)CCN(Cc2occc(=O)c2O)CC1 | 93.2% (inactive) and 12.3% (inactive) |
| NC(=S)NS(=O)(=O)c1ccc(N)cc1 | 101% (inactive) |
| CC1=NN(c2ccccc2)C(=O)C1C(=O)c1ccccc1 (stereo not given) | 91.5% (inactive) |
| COc1ccc(Cn2c(NCCN=C(N)N)nc(=O)n(Cc3ccc(F)cc3)c2=O)cc1 | 108% (inactive) and 107% (inactive) |
| O=C=NC(c1ccccc1)(c1ccccc1)c1ccccc1 | 107% (inactive) |
| Clc1nc(Oc2ccccc2)nc(-c2cn(-c3ccccc3)c3ccccc23)n1 | 102% (inactive) |
| OCc1ccccn1 | 102% (inactive) |
| Oc1ccc(/C=C/c2ccccc2)cc1 | 76.1% (inactive) and 59.9% (inactive) |

Same assay, conditions: 30 µM

| SMILES | growth |
| --- | --- |
| CNC(=O)c1cc(Oc2ccc(CC(=O)Nc3cc(C(C)(C)C)nn3C)cc2)ccn1 | 80.8% (inactive) |
| CC(C)(C)c1cc(NC(=O)Cc2ccc(-c3cnc4cc(-c5cnn(CCN6CCOCC6)c5)ccc4n3)cc2)no1 | 20.8% (inactive) |

Same assay, conditions: 50 µM

| SMILES | growth |
| --- | --- |
| CC1(C)OB(c2ccc(Cn3cc(F)c(=O)[nH]c3=O)cc2)OC1(C)C | 75.8% (inactive) |

Same assay, conditions: 100 µM

| SMILES | growth |
| --- | --- |
| COc1ccc(Cl)cc1C(=O)NCCc1ccc(S(=O)(=O)NC(=O)NC2CCCCC2)cc1 | 57.9% (inactive) |

From PubChem BioAssay (NCI)
